For this assay, the system named is VDR:RXRa (NR concentration 270 nM, RXRa partner concentration 90 nM). The assay is described as follows: PBM binding z-score (relative to random genomic background probes); higher = stronger binding; sequences stand for … in GC…GCGATTGACAGCGTAGAATGAAGG
As to the method:
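Protein-binding microarray (Agilent 4x180K custom design, double-stranded 60-nt probes: 5' GC cap, 34-nt variable region, 24-nt constant primer region; full probe sequence given). Purified or IVT nuclear receptor:RXRα heterodimers (3:1 NR:RXRα, mostly 270:90 nM) or homodimers were incubated for 1 h in PBS with 2% milk and no ligand, then detected with Alexa488 antibodies. Fluorescence from o1-orientation probes (~5 replicates averaged) was converted to z-scores against 500 random hg19 background probes. Variable regions are seed direct-repeat (DR0–DR5) sites, all their single-nucleotide variants and half-site ablations.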
GCGACTGGGGCATCAGCAGGTTACGATAACTTAA yielded a PBM binding z-score of 0.0769. In the case of TCTAGTTGGTCACGGAGGTCATACACGACGGGTA it was 5.88. As for CAAACTAGGTCACGAAAGGTCAATGTCGAATGAC, the PBM binding z-score was determined as 6.57. As for TTTCGGAGGACACGAAAGGTCAGAGCTCGACATC, the PBM binding z-score was 3.54. For CAAGCTAGGTCACCGGAAGGTCAAAGTCCGCATG, the PBM binding z-score came to 6.18. The figure for TAGCCTAGGTCATTCAGGAGCCAGTATAGAAAGC is 2.21; for TATTGTAGATCAACAGGAGGTTAAGAAAGATCGA it is 0.587; for AGAATGAGGTTATTAATATCAGGGAATTGCGGTC it is 1.27. On to ATCGACAGGTCGAGGTGAGTATAGAGAAAGGGAA, for which the PBM binding z-score stood at 0.389. The figure for AAAATGAGGTTATTAAGATCAGGGAATTGCGGTC is 2.47; for ACTAGCAGGCCAAGGGTCAATCAAGATTAGTCCG it is 2.66; for TAGCCTAGGTCATGTGCCAGTATACCACGCGAAC it is 2.35. Sequence TCTATTAGTTGAAGGTCAACCGACGAGTCCGTTT yielded a PBM binding z-score of 3.85.

As for CCTAGATGGTCAAGGTCACACACGCTATAGGTAC, the PBM binding z-score was 4.15. For the sequence GGAACAAGGGCAAGTTGATAGCAGAGTTTGATGG, the PBM binding z-score amounted to 0.829. Sequence GCAGACAGGTGAAACGCAGGCAACTCAGGGTGGC had a PBM binding z-score of -0.567. TCTTGTAGATGAAAGGTTAAGAAAGCCGAAGCCT registered a PBM binding z-score of 1.06.

ATCTCTATGTAACAAGTTCAGTGAAAGAGAGGAC had a PBM binding z-score of 1.26. Consider ATCTCTAGGTAACCAAGGTCAGTGAATGCCGAAC, for which the PBM binding z-score stood at 3.67. CCGACTGGGGCAGAAAGGTTTCCATACCATCCGG showed a PBM binding z-score of -0.642.

For CGAACTGGGTCAGAACAGGACAGTGAAGGATGAT, the PBM binding z-score turned out to be 0.685. GTACCAAGGTGAATAGGTCGTGGATGAGTAGGCG yielded a PBM binding z-score of 0.918. AGAATGAGGTTATACGTAGATCAGTGAAGAAAGT had a PBM binding z-score of 1.31. Consider TCTCGGAGGACACGGAAGGTCAGAGCTCGACATC, for which the PBM binding z-score worked out at 1.97. Sequence GCTGCTAGGCCAGGTTGGTCAGCTAACGGGTACG gave a PBM binding z-score of -1.03. As to TCTAGTTGGTCACGGAGGTCACCCACGACGGGTA, the PBM binding z-score was determined as 5.63. On to CCTTACGGGTCACGAGGTTATGGCACGACGAGCG, for which the PBM binding z-score came to 4.99. On to AATATAGGGTCATCGTAGGCCAGAGTACGCACAG, for which the PBM binding z-score was found to be 5.22. Consider AATACAGGGTCCCTAGGCCAGAGTAGGTACGAAT, for which the PBM binding z-score is -0.389. TGAATGAGGTTATAAGATCAGCGAACGTTGCAAA yielded a PBM binding z-score of 0.842.

For the sequence CTCGAAAGGTCGGTTGCGGTGAGTATACGGATAA, the PBM binding z-score turned out to be 1.11. For AGAATGAGGTTATATGTAGATCAGGGAAGAAAGT, the PBM binding z-score is 1.43. In the case of CCTTACGGGTCACTGACAGGTTATGGCATTTGGA it was 3.75; in that of TCTATTAGTAGATTAGGGCAACCGAAACAGCGGA, 0.247; in that of TCTTGTGGATCAGCAGGTTAAGAAAGCTGGCCAA, 0.405. In the case of CCTATTAGTTAACCATAAGGGCAACCGAAGCTCG it was 0.653; in that of GCTAGTTGGTCAGTAAAAGGTCACAGACCGGTCG, 3.94; in that of TAGCCTAGGTCATTCCGGGGCCAGTATAGAAAGC, 2.94.

Sequence ATCTCTAGGAAACAAGTTCAGTGAAAGAGAGGAC gave a PBM binding z-score of 1.45. TCATATAGGTAAACAGGTTAAAGTCCGTAAGTTA gave a PBM binding z-score of 1.88.

These data come from the supplement of paper PMC6555819.
